Data taken from PubChem BioAssay (NCATS).
This is one part of the list. Results filed as inconclusive are left out. Unmarked numbers belong to inactive results. Activity calls are given as the source filed them. Calls come from the whole dose curve; as a rule, active = well fitted inhibition curve with a large enough effect; inconclusive = small, poorly fitted or top-dose-only effect; inactive = flat fitted curve, though single readings scatter.

Tested on: NanoLuc luciferase (engineered Oplophorus gracilirostris luciferase)
Assay: Biochemical coelenterazine-based NLuc counterscreen for small molecule modulators of PMP22 gene expression - Km assay (AID 1508639);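 for activity change, negative = inhibition: substrate at 15 µM coelenterazine with 5 min compound preincubation before enzyme addition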
Settings: secreted NLuc enzyme, coelenterazine luminescence, Km conditions; series mostly up to 57.5 µM; activity change, negative = inhibition: at the top concentration
From the text: Assay Provider: Jim Inglese Ph.D. National Center for Advancing Translational Science, National Institutes of Health, Rockville, MD CMT is a heterogeneous group of neurological disorders that affect approximately 1 in 2,500 people. In particular, the most common form of CMT, CMT1A is genetically linked to the duplication of the PMP22 gene which leads to Schwann cell overexpression, thus manifesting itself as a typical case of dose-sensitive diseases. To identify small molecule compounds that can mediate the expression of PMP22 we developed a phenotypic assay screening strategy by utilizing genome editing techniques to construct Schwann cell lines containing novel reporter technology to monitor the transcriptional or translational regulation of PMP22. For high sensitivity we use a bioluminescent reporter system embedded in the 3' UTR of the PMP22 gene (S16(c9) Pmp22-F2sN) to identify compounds that inhibit gene expression. […] We can further discriminate the effect of all transcriptionally active molecules on PMP22 translation or stability with an assay that incorporates a short NLuc peptide (HiBiT) at the C-terminus of expressed PMP22 (S16(f8) PMP22-HiBiT) allowing alpha complementation and luminescence detection of membrane-associated PMP22 protein. These assays were screened against the NCATS Sytravon Library Collection. Miniaturization of these assays to 1536-well plate format for quantitative high throughput screening (qHTS) yielded rich data sets immediately from the qHTS assay (S16(c9) Pmp22-F2sN), when compared with data from a cell viability assay (Cell TiterGlo) to identify compounds that decreased the output signals through cellular toxicity to streamline the selection process of actives for subsequent characterization using the HiBiT assay (S16(f8) PMP22-HiBiT).
Biochemical Coelenterazine-based solution NLuc assay (Km assay) PROTOCOL TABLE (format as described by Inglese J, Shamu CE and Guy RK. 2007) SEQUENCE No. (e.g., 1, 2, 3, etc.); PARAMETER (e.g., Cells, Incubation, Reagent, etc.); VALUE and DESCRIPTION. 1. Reagent. Add 2 uL substrate per well into Greiner 1536-well white/solid bottom high base, medium binding plates. 2. Compounds. Library compounds and controls added at 23nL per well, transferred by Pin Tool. 3. Incubation. Incubate plates 5 min at ambient temperature. 4. Reagent. Add 2uL NLuc enzyme solution per well of Greiner 1536-well plates. 5. Incubation. Incubate plates at room temperature for 10 min., protect from light. 6. Detector. FLuc luminescence measured using CCD-based camera (Viewlux). NOTES (numbers refer to Sequence numbers above; values are from representative experiments) 1. Freshly prepared 15 uM Coelenterazine, 0.3M Sodium Ascorbate, 0.005M NaCl and 0.1% TritonX in PBS pH7.4, filtered through […]. 4. Enzyme was obtained by filtering media of S16 cells expressing secreted NLuc (Inglese et al. 2014) grown to 80-90% confluency in DMEM High Glucose, No Phenol Red media + 10% heat inactivated FBS + 1% Pen/Strep supplemented media6. Luminescence Read (Fluc): Clear filter; Exposure = 10 sec, Gain = High, Speed = Slow, Binning = 2X 6. Luminescence Read (Nluc): Clear filter; Exposure = 1 sec, Gain = High, Speed = Slow, Binning = 2X REFERENCES: 1. Inglese J, Shamu CE and Guy RK, Reporting data from high throughput screening of small molecule libraries, Nature Chemical Biology, 2007, 3(8): 438-441. doi.org/10.1038/nchembio0807-438 2. Yasgar A, Shinn P, Jadhav A, Auld DS, Michael S, Zheng W, Austin CP, Inglese J and Simeonov A, Compound Management for Quantitative High-Throughput Screening. J. Assoc. Lab. Auto., 2008, 13: 79-89. doi: 10.1016/j.jala.2007.12.004 3. Inglese, J., Dranchak, P., Moran, J. J., Jang, S. W., Srinivasan, R., Santiago, Y., Zhang, L., Guha, R., Martinez, N., MacArthur, R., Cost, G. J., and Svaren, J. (2014) Genome editing-enabled HTS assays expand drug target pathways for Charcot-Marie-tooth disease, ACS Chem Biol 9, 2594-2602.
% is set by controls: 0 for no effect and ±100 for the full control effect; potency is the fitted concentration of half-maximal effect.

| Compound | Potency | activity change, negative = inhibition [%] |
| --- | --- | --- |
| COc1ccc(CCNC(=O)c2cc(=O)c3c(C)cc(C)cc3o2)cc1OC | 0.273 µM (active) |  |
| O=C(c1ccc2c(c1)N(Cc1ccc(F)cc1)C(=O)c1ccccc1S2(=O)=O)N1CCN(c2ccccn2)CC1 | 1.93 µM (active) |  |
| CCOC(=O)c1ccc(NC(=O)CSc2nc3c([nH]c4ccccc43)c(=O)n2C)cc1 |  | -8.06 |
| CC(=O)N1CCCc2cc(S(=O)(=O)N3CCCC(C(=O)N4CCN(c5cccc(Cl)c5)CC4)C3)ccc21 (stereo unspecified) |  | 7.45 |
| Cc1ccc(CCNC(=O)C2CCN(c3nnc(-n4cccc4CNc4ccc(C)cc4)s3)CC2)cc1 |  | 4.33 |
| Cc1nnc(SCC(=O)NCc2ccccc2Cl)c2nn(-c3ccccc3)c(C)c12 |  | -7.95 |
| COc1cccc(NC(=O)CSC2=Nc3ccccc3C3=NC(CC(=O)NC4CCCCC4)C(=O)N23)c1 (stereo unspecified) |  | 1.03 |
| CCCn1c2ccccc2c2cnn(CC(=O)NCC3CCN(Cc4ccc(C)cc4)CC3)c(=O)c21 |  | 6.62 |
| Cc1cc(OCC(=O)NCC2(N(C)C)CCCCC2)cc(C)c1Cl |  | 2.33 |
| CCc1ccc(C2CC(=O)c3c([nH]c(C(=O)OCc4ccc(C)cc4)c3C)C2)cc1 (stereo unspecified) |  | 1.45 |
| CCOC(=O)c1c(C)[nH]c(CCC(=O)NCCCN2CCN(c3cc(C)ccc3C)CC2)c1C |  | -2.31 |
| Cc1ccc(C)n1-c1nnc(N2CCC(C(=O)NCc3ccccc3Cl)CC2)s1 |  | 2.9 |
| CCC1=Nc2cc(C(=O)NCCCOC(C)C)ccc2Sc2ccc(C)cc21 |  | -0.336 |
| CCCn1c(=N)c(C(=O)NCc2ccccc2)cc2c(=O)n3cccc(C)c3nc21 |  | -13.3 |
| COc1ccccc1Nc1c2c(nc3ccc(NC(=O)/C=C/c4cc(OC)c(OC)c(OC)c4)cc13)CCCC2 | 1.93 µM (active) |  |
| CCCS(=O)(=O)c1ncc(Cl)c(C(=O)Nc2scc(-c3ccccc3)c2C(=O)OCC)n1 |  | -0.943 |

| Compound | Potency | activity change, negative = inhibition [%] |
| --- | --- | --- |
| Cc1ccccc1CNC(=O)CSc1nnc(C)c2c(C)n(-c3ccccc3)nc12 |  | -1.41 |
| CC(C)(C)c1ccc(C(=O)NCC(c2ccco2)S(=O)(=O)c2ccc(F)cc2)cc1 (stereo unspecified) |  | 7.58 |
| O=C(NCCCN1CCN(c2cccc(Cl)c2)CC1)c1nnc(Cc2ccc(F)cc2Cl)o1 |  | -8.09 |
| CCOc1ccc(NC(=O)c2c(NC(=O)Cc3ccccc3)sc3c2CCC(C)C3)cc1 (stereo unspecified) | 17.2 µM (active) |  |
| CCOCCCNC(=O)c1c(NC(=O)c2nc(SC)ncc2Cl)sc2c1CCCC2 |  | 2.95 |
| O=C(c1ccc(C(F)(F)F)cc1)N1CCC(c2nc(-c3ccc(S(=O)(=O)N4CCCC4)cc3)no2)CC1 |  | 3.36 |
| CCOC(=O)c1ccc(N2C(=O)c3n[nH]c(C)c3C2c2ccc(O)c(OC)c2)cc1 (stereo unspecified) | 19.3 µM (active) |  |
| COc1ccc(-c2onc(C)c2C)cc1S(=O)(=O)NCC1CCN(Cc2cccc(F)c2)CC1 |  | 7.67 |
| CCCCOc1ccc(CN2C(=O)C(=O)c3cc(Br)cc(C)c32)cc1OC |  | 0.323 |
| Cc1cc(F)ccc1NS(=O)(=O)c1ccc(-n2cccn2)cc1 | 13.7 µM (active) |  |
| CCC1CCCCN1CCCNC(=O)c1cc2c(Cl)nc3ccccc3c2s1 (stereo unspecified) |  | 2.64 |
| CCOC(=O)C1CCN(C(=O)CSc2c3c(nc4ccc(Cl)cc24)CCCC3)CC1 |  | -3.72 |
| Cc1ccc(OCCSc2nc3ccc(NC(=O)COc4ccc(C)cc4)cc3s2)cc1 |  | -1.1 |
| Cc1cccc(Nc2cc(C)nc(-n3nc(C)cc3C)n2)c1 | 9.68 µM (active) |  |
| CCOC(=O)c1c(C)[nH]c(CCC(=O)NCCCN2CCN(c3cccc(Cl)c3)CC2)c1C |  | -1.54 |
